“And” between values parts separate entries of the source, which are not always exact repeats. Identical values can stand only once. Results filed as inconclusive are left out. The source made the active and inactive calls. Unless noted, the call rests on the fitted dose curve; in most records, active means well fitted curve in the direction sought with a large enough effect; inconclusive means small, poorly fitted or top-dose-only effect, or another doubt; inactive means no such curve, though single readings can be large; an effect the other way counts as inactive or inconclusive.

Experiment [1] in a line: qHTS Assay for Identifying Gametocytocidal Compounds (AID 743244). Further: potency means the concentration at half of the fitted maximal effect.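 On max response: on the % scale 0 is the no-effect control and ±100 the full control effect; actives lower the fluorescent signal which means gametocytes are killed.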 As to conditions: P. falciparum 3D7 stage III-V gametocytes, alamarBlue, 72 h; max response: stronger effect = lower value. Put shortly:
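Compounds are pinned into medium, gametocytes (stage III–V, 3D7, 20,000 cells/well) added, and plates held 72 h at 37 °C in 5% CO2. AlamarBlue follows for 24 h before fluorescence reading.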

Experiment [2] can be described thus: qHTS assay for measurement of the activity of small molecule inhibitors on Zika virus induced Caspase-3 activity in human iPSC derived neural progenitor cells (hNPCs) (AID 1224857). Further: % of control where 0% means no effect; nearly all actives have a fitted effect of over 65% in size. A digest of the protocol: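 Pretreat hNPCs with compound 1 h; infect ZIKV 2 FFU/cell; 6 h 37 C, 5% CO2; Caspase-Glo 3/7, 30 min RT; luminescence; normalize to no-virus and virus-only wells.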

Experiment [3] in a line: qHTS assay for measurement of the activity of small molecule inhibitors on Zika virus induced Caspase-3 activity in human astrocytoma cells (AID 1224859).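 Further: plate controls were ZIKV-infected untreated cells for no effect and uninfected cells for full effect.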 A digest of the protocol:
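Human SNB-19 astrocytoma cells in RPMI 1640 with 10% FBS receive compound one hour ahead of Zika virus at 2 FFU/cell. After 6 h infection, caspase-3/7 activity is detected by Caspase-Glo luminescence.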

A short description of experiment [4]: qHTS assay to identify small molecule inhibitors of chordoma cells - UCH-1 (AID 1259355). Further: nearly all actives have a fitted effect of over 55% in size. Further: potency means the concentration at half of the fitted maximal effect. A digest of the protocol:
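Screening used approved and investigational drugs in 15-point titration against 800 seeded cells per well. A fixed combination of auranofin with camptothecin, doxorubicin, rubitecan and topotecan followed compound addition, and growth was scored by CellTiter-Glo after 48hr.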

The nature of experiment [5]: qHTS assay to identify small molecule inhibitors of chordoma cells - UCH-2 (AID 1259356). Further: on the % scale 0 is the no-effect control and ±100 the full control effect.
Experiment [6] addresses T1, Hexokinase-4 (Homo sapiens) + Glucokinase regulatory protein (Homo sapiens) (UniProt P35557+Q14397). Put plainly: qHTS assay for inhibitors of recombinant human GCK-GKRP interaction: ADP-Glo assay (AID 743206).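 Further: plate controls were DMSO plus enzyme for no effect and no enzyme for full effect.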 Put shortly:
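Pin-transferred compounds meet a 15 nM GST-GCK/15 nM FLAG-GKRP/2 uM S6P mix (dispense concentrations). ATP is then added to 0.4 mM final with 5 mM glucose, and the reaction runs 60 min at room temperature. ADP is quantified luminescently.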

In experiment [7] the target is T1, Hexokinase-4 (Homo sapiens) + Glucokinase regulatory protein (Homo sapiens). Put plainly: qHTS assay for inhibitors of recombinant human GCK-GKRP interaction: HTRF assay (AID 743207).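 Further: 0% = DMSO with GCK present and -100% = DMSO wells lacking GCK.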 A digest of the protocol:
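Titration screening format: recombinant GST-GCK and FLAG-GKRP at 5 nM, S6P at 2 uM, labelled anti-tag antibodies, 60 min at RT, dual-wavelength HTRF readout.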

The nature of experiment [8]: qHTS assay for cell viability of the p53RE-bla HCT-116 cell line (AID 743292). Further: on the % scale 0 is the no-effect control and ±100 the full control effect; nearly all actives have a fitted effect of over 55% in size. A digest of the protocol:
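ATP-based luminescent viability (CellTiter-Glo, 30 min RT) after 16 h compound treatment at 37 C of p53RE-bla HCT-116 cells, seeded at 4,000 cells/well and rested 5 h before dosing.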

Experiment [9] can be described thus: qHTS profiling for inhibitors of Plasmodium falciparum (3D7) proliferation (AID 743322).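 Further: infected erythrocytes exposed to compound for 72 h before lysis; 100% = DMSO vehicle wells and 0% = 0.29 µM artemisinin.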 The settings on record: P. falciparum 3D7 proliferation; at 28.7 µM (top of the series) unless noted. Put shortly: (§1)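 Parasite DNA was quantified by SYBR Green I fluorescence (ex 485, em 535 nm) after overnight lysis in saponin/Triton buffer at room temperature. Cultures at 0.3% parasitemia and 2.5% hematocrit were first exposed to compound for 72 h at 37 C; signals were normalised to artemisinin (0.29 uM) and vehicle wells.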

Experiment [10] can be described thus: qHTS profiling for inhibitors of Plasmodium falciparum (DD2) proliferation (AID 743323; call rule not given here). As to conditions: lower = more inhibition; at 28.7 µM (top of the series) unless noted. Put shortly: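 1536-well qHTS; infected RBCs 0.3% parasitemia/2.5% Hct final; cpd 72 h 37 C 5% CO2; lysis buffer + SYBR Green I, o/n RT dark; FI 485/535; norm. to 0.29 uM artemisinin and DMSO, plate-stack corrected.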

A short description of experiment [11]: qHTS profiling for inhibitors of Plasmodium falciparum (HB3) proliferation (AID 743324).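 Further: 100% = DMSO vehicle wells and 0% = artemisinin-treated control wells.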 The settings on record: Plasmodium falciparum HB3 blood-stage proliferation; at 28.7 µM (top of the series) unless noted. A digest of the protocol: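 SYBR Green fluorescence (485 ex/535 em) of lysed cultures, incubated overnight at room temperature in the dark, quantifies parasite DNA. Infected erythrocytes at 0.3% parasitemia and 2.5% hematocrit were exposed 72 h; values normalized to DMSO and 0.29 uM artemisinin controls.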

A short description of experiment [12]: qHTS profiling of the MIPE4 collection as inhibitors of Plasmodium falciparum (3D7) proliferation (AID 743344; call rule not given here;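 further: scaled between DMSO vehicle wells and 0.29 µM artemisinin as full inhibition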). As to conditions: P. falciparum 3D7 in erythrocytes, SYBR Green DNA fluorescence, 72 h; at 28.5 µM (top of the series) unless noted. Put shortly:
as §1

A short description of experiment [13]: qHTS profiling of the MIPE4 collection as inhibitors of Plasmodium falciparum (DD2) proliferation (AID 743345; call rule not given here). As to conditions: P. falciparum Dd2 in erythrocytes, SYBR Green DNA, 72 h; at 28.5 µM (top of the series) unless noted. A digest of the protocol: as §1
Experiment [14] in a line: qHTS profiling of the MIPE4 collection as inhibitors of Plasmodium falciparum (DD2) proliferation (Rep 2) (AID 743346; call rule not given here). As to conditions: P. falciparum Dd2 in erythrocytes, SYBR Green DNA, 72 h; at 28.5 µM (top of the series) unless noted. A digest of the protocol:
as §1

The nature of experiment [15]: qHTS profiling of the MIPE4 collection as inhibitors of Plasmodium falciparum (HB3) proliferation (AID 743347; call rule not given here;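 further: plate controls were DMSO vehicle wells for no effect and artemisinin wells for full effect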). The settings on record: P. falciparum HB3 in erythrocytes, SYBR Green DNA, 72 h; at 28.5 µM (top of the series) unless noted. Put shortly:
as §1

T1 sequence (P35557 whole entry, looked up): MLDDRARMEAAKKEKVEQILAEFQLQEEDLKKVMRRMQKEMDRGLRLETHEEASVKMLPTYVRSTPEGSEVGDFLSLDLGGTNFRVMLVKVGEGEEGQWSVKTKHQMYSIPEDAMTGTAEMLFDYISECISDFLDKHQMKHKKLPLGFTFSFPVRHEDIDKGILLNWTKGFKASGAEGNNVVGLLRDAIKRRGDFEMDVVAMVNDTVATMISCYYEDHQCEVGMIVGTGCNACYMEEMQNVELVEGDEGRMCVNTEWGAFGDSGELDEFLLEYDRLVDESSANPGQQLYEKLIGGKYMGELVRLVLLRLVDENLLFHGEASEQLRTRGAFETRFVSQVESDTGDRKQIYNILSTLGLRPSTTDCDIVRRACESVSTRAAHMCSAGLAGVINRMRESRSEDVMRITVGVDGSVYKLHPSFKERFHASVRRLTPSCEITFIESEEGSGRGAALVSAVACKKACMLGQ
T1 sequence (Q14397 whole entry, looked up): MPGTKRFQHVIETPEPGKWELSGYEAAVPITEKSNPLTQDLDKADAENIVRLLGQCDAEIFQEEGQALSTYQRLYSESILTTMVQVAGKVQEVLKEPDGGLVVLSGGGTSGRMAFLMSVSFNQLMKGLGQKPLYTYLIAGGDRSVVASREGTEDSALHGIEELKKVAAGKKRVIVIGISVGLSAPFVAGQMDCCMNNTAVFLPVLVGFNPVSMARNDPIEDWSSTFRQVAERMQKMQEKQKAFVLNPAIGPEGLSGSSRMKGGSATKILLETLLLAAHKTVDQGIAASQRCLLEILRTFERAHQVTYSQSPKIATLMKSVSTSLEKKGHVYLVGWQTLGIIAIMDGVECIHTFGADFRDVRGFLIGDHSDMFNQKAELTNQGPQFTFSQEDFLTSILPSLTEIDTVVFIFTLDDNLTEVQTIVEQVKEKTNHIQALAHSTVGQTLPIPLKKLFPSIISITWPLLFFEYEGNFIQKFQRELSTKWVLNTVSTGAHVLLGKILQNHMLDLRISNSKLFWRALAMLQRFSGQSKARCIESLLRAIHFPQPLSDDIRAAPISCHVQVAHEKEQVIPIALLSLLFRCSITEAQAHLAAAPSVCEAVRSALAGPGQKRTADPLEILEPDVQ

Take `C[C@]12CC[C@@H]3c4ccc(O)cc4CC[C@H]3[C@@H]1C[C@@H](O)[C@@H]2O`: the max response in [1] is 5.6% (inactive). The compound was called inactive in experiment [2] and in experiment [3]. Also, the Potency result in experiment [4] and in experiment [5] was “inactive” throughout.
For the compound `C[n+]1c2cc(N)ccc2cc2ccc(N)cc21` (tested in a mixture with another compound), the Potency was 7.94 µM (active) in experiment [1] and 15.8 µM (active) in [4]. Besides, the outcome in experiment [2] and in experiment [3] was inactive.
Regarding `CC(=O)CC(c1ccc([N+](=O)[O-])cc1)c1c(O)c2ccccc2oc1=O` (configuration not stated), the max response in experiment [1] was 29.4% (inactive). Besides, the call in experiment [2] and in experiment [3] was inactive. Also, the Potency entry in experiment [4] and in experiment [5] was “inactive” throughout.
For `CCOc1ccc2nc3cc(N)ccc3c(N)c2c1`, the outcome in experiment [2] and in experiment [3] was inactive. In addition, in experiment [5], the Potency result was “inactive”.
As to `COc1cc(C=C2CCC/C(=C\c3ccc(O)c(OC)c3)C2=O)ccc1O`, the outcome in experiment [2] and in experiment [3] was inactive. Further, in experiment [5], the Potency entry is “inactive”.
As for `NC(CS)C(=O)O` (configuration not stated), the compound was classed as inactive in experiment [2] and in [3]. The Potency result in [5] was “inactive”.
Turning to `CN1C2CCC1CC(OC(=O)c1c[nH]c3ccccc13)C2` (configuration not stated), the result in experiment [6], in experiment [7], in experiment [2] and in experiment [3] was inactive. Further, in experiment [1], the max response was 9.76% (inactive). The Potency result in [4] is “inactive”.
With `O=C1[C@H]2CCCC[C@H]2C(=O)N1CCCCN1CCN(c2nsc3ccccc23)CC1`, the result in [2] and in [3] was inactive. In addition, the Potency entry in experiment [5] is “inactive”.
Consider `CCC(NC(C)C)C(O)c1ccc(O)c(O)c1` (configuration not stated), for which the result in experiment [6], in [7], in experiment [2] and in [3] was inactive. For the same compound, the max response in experiment [1] is -4.31% (inactive). Moreover, the Potency entry in [5] is “inactive”.
On to `CCOC(=O)c1cccc(N)c1`, for which the max response in experiment [1] was -5.91% (inactive). The result in experiment [2] and in experiment [3] was inactive. The Potency entry in experiment [4] was “inactive”.
On to `CC(C)(C)CC(C)(C)c1ccc(O)c(Cc2ccc(Cl)cc2Cl)c1`, for which the outcome in experiment [2] and in experiment [3] was inactive. The Potency result in experiment [5] was “inactive”.
For `O=C(O)c1cc2cc(Cc3cccnc3)ccc2o1`, the result in experiment [6], in [7], in experiment [2] and in [3] was inactive. Further, the max response in [1] was 2.09% (inactive) and 51.2% (inactive). Besides, the Potency result in [5] is “inactive”.
As to `Oc1c(Cl)cc(Cl)cc1Sc1cc(Cl)cc(Cl)c1O`, the max response in [1] was 20.1% (inactive). For the same compound, the call in [8], in experiment [2] and in experiment [3] was inactive. For the same compound, the Potency entry in [4] and in experiment [5] was “inactive” throughout.
As for `COc1cccc(CCc2ccccc2OCC(CN(C)C)OC(=O)CCC(=O)O)c1` (configuration not stated), in experiment [1], the Potency is 3.72 µM (active). In addition, the remaining parasite growth % (stronger effect = lower value) in [9] came to 1.08%. In addition, the activity, percent of control in experiment [10] stood at 1.06%. In experiment [11], this compound came in with a remaining proliferation (% of control), lower = more inhibition of 1.2%. The compound further had a parasite growth, % of DMSO control in experiment [12] of 7.32%. The same compound came in with a parasite growth remaining, % of DMSO control (lower = more inhibition) in experiment [13] of 11.9%. For the same compound, in experiment [14], the parasite growth, % of control (lower = inhibition) came out at 21.2%. The growth, % of control in experiment [15] was determined as 5.27%. For the same compound, the outcome in experiment [2] and in [3] was inactive. Moreover, the Potency entry in experiment [4] was “inactive”.
On to `CCC(C(=O)OCCN(CC)CC)c1ccccc1` (configuration not stated), for which the max response in experiment [1] is -1.81% (inactive). For the same compound, the call in experiment [2] and in [3] was inactive. Further, the Potency result in [4] is “inactive”.
